Shiga toxin inh – blocks Shiga toxin action in Vero cells; Vero cells, Shiga toxin protein synthesis inhibition reporter; inhibition, % at 38.7 µM; 290,000 tested, 9.2% active; AID 2315; in the data active = inhibition mostly above about 28%, no sharp cut-off; inactive = mostly below about 43%; also: 0% is about no effect
CHX counter – counter-screen hit for Shiga toxin inhibitors, cycloheximide. max response, %. AID 2314. cell reporter, cycloheximide protein synthesis inhibition counterscreen. 300,000 tested, 12% active; in the data active = max response mostly above about 13%, no sharp cut-off; inactive = mostly below about 14%; also: read at 38.3 µM for the half of the compounds with a filed dose; 0% is about no effect
TbPYK inhibitor – blocks Trypanosoma brucei pyruvate kinase; Q57TT1; TbPYK enzyme, Kinase-Glo Plus ATP luminescence, 45 min; Potency, µM (top dose mostly 76.8 µM), without a hit: at the highest dose activity, negative = inhibition, hits mostly inhibitors; 410,000 tested, 0.12% active; AID 624173; also: potency is read from the fitted curve at half-maximal effect; % is scaled to controls: 0 for no effect and ±100 for the full control effect; nearly all actives have a fitted effect of over 50% in size
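TbPYK + substrate in 50 mM TEA pH 7.2, 100 mM KCl, 10 mM MgCl2, 0.05% BSA, 0.01% Tween-20; cpd pinned; ADP 130 uM final; 45 min RT; Kinase-Glo Plus 10 min; luminescence endpoint.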
Giardia FBPA inh – inhibitors of Giardia lamblia fructose-1,6-bisphosphate aldolase | Potency, µM (highest dose often 59.6 µM), for the others: at the top dose activity, negative = inhibition, hits mostly inhibitors | AID 2451 | 290,000 tested, 0.71% active | A8B2U2 | purified Giardia FBPA; also: potency is read from the fitted curve at half-maximal effect; % is scaled to controls: 0 for no effect and ±100 for the full control effect; nearly all actives have a fitted effect of over 55% in size
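40 nM FBPA preincubated 10 min at RT with compound (up to 57.5 uM final), then substrate plus GAPDH/TPI/NAD/arsenate coupling and diaphorase/resazurin added. Fluorescence read after 20 min at RT, 525/598 nm.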
Sm TGR inh – S. mansoni TGR enzyme inhibition; Q962Y6; purified TGR, DTNB reduction, TNB absorbance 405 nm; Potency, µM (titrated, usually from 114 µM), for inactives: at the highest dose activity change, negative = inhibition, most hits filed as inhibitors; 360,000 tested, 3% active; AID 485364; also: potency is read from the fitted curve at half-maximal effect; % is scaled to controls: 0 for no effect and ±100 for the full control effect; nearly all actives have a fitted effect of over 60% in size
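First, TGR (20 nM dispensed) and NADPH were mixed with compound. Second, a 15 min room-temperature incubation followed. Third, further NADPH and then DTNB were added to start the reaction. Finally, TNB absorbance was monitored kinetically.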
LmPK inh – inhibitors of Leishmania mexicana pyruvate kinase; Q27686; purified LmPK, Kinase-Glo ATP luminescence, 1 h; Potency, µM (titrated, usually from 57.5 µM), for the others: top-dose activity change, negative = inhibition, hits mostly inhibitors; 290,000 tested, 0.37% active; also: potency is read from the fitted curve at half-maximal effect; % is scaled to controls: 0 for no effect and ±100 for the full control effect
Target sequence (Q27686 whole entry, looked up): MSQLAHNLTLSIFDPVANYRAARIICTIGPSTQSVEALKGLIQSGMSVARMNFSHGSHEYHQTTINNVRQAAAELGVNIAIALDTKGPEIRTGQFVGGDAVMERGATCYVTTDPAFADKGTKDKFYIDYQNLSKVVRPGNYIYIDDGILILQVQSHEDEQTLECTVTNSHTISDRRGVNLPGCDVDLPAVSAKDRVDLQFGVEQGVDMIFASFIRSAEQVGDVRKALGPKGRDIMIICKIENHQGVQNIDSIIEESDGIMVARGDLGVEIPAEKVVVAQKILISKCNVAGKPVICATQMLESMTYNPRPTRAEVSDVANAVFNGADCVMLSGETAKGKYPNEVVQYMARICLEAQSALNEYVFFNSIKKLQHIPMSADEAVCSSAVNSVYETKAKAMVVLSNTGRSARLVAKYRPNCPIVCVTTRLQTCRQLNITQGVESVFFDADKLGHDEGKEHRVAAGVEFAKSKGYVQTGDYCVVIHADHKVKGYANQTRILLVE
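In 50 mM imidazole pH 7.2 with 7 mM MgCl2, LmPK (0.1 nM) turned over PEP (0.5 mM) and ADP (0.1 mM) for 1 h at room temperature. Luciferase read-out of ATP.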
* hit, by the source's call; ? = inconclusive; / = no result shown; + = active, no number. The entries come from a sample that favours hits as a whole. Unless noted, calls follow the shape of the dose curve; as a rule, active = well fitted curve in the direction sought with a large enough effect; inconclusive = small, poorly fitted or top-dose-only effect, or another doubt; inactive = no such curve, though single readings can be large; an effect the other way counts as inactive or inconclusive.

SMILES	Shiga toxin inh	CHX counter	TbPYK inhibitor	Giardia FBPA inh	Sm TGR inh	LmPK inh
CCCCCC1CC(CC(=O)O)C(=O)O1 (stereo not given)	-8	-3	-4%	9%	-31%	3%
Cc1ccc(Cn2c(C(=O)Nc3ccc(Cl)cc3)cc3sccc32)cc1	/	/	-2%	/	0%	/
CSC(=CC(=O)c1ccccc1)SC	66*	25*	2%	3%	-7%	-11%
Cn1c(-c2ccccc2)cc2c3no[n+]([O-])c3ccc21	68*	27*	-1%	1%	9%	5%
O=C(CN1CCCc2ccccc21)N/N=C/c1ccccc1	22	21*	-4%	-9%	0%	5%
Cc1cc(F)ccc1NCc1ccc([N+](=O)[O-])cc1	71*	30*	6%	-7%	6%	-4%
COc1ccc(Cc2nnc(NC(=O)CS(=O)(=O)c3ccccc3)s2)cc1OC	0	-1	3%	-15%	-8%	-6%
S=c1[nH]nc(-c2ccco2)n1-c1ccccc1Cl	67*	33*	?	-16%	16%	?
COc1nc(C)ccc1-c1noc(-c2cccnc2)n1	/	19*	1%	-2%	-9%	-1%
CC(C)C[C@H](NC(=O)[C@@H](Cc1c[nH]c2ccccc12)NC(=O)[C@H](Cc1ccc(O)cc1)NC(=O)[C@H](CO)NC(=O)[C@H](Cc1c[nH]c2ccccc12)NC(=O)[C@H](Cc1cnc[nH]1)NC(=O)[C@@H]1CCC(=O)N1)C(=O)N[C@@H](CCCN=C(N)N)C(=O)N1CCC[C@H]1C(=O)NCC(N)=O	-5	-2	/	4%	/	/
Cc1c(C)n(CCCN(C)C)c2ncnc(Nc3ccccc3)c12	40	7	5%	4%	-7%	0%
Cc1csc2nc(CNC(=O)c3ccco3)cn12	56*	35*	-6%	-1%	-16%	3%
O=C(CCN1C(=O)c2ccccc2C1=O)Nc1ccc2c(c1)OCCO2	+	18*	-2%	-9%	-6%	-7%
O=C1CC=C2C3CC4N(CCC45c4ccccc4N1C25)CC3=CCO (stereo not given)	/	/	1%	/	/	/
CCCCN1C(=O)C(CC(=O)NCc2cccc3ccccc23)CC(C(=O)N(C)C)=C1C (stereo not given)	/	/	5%	/	/	/
N#Cc1cc(C(=O)c2cc(Br)ccc2O)cn(C2CCCCC2)c1=O	-8	0	-18%	9%	-35%	4%
CCC1CCCCN1C(=O)c1ccc(OC2CCN(C(=O)CCOC)CC2)cc1 (stereo not given)	11	16*	1%	/	?	-4%
CC(C)(C)c1ccc(NC(=O)COc2ccc(-n3ccnc3)cc2)cc1	49*	36*	-13%	-3%	2%	-1%
CCC(=O)Nc1ccc(N2CCN(C(=O)c3ccco3)CC2)c(Cl)c1	11	10	0%	1%	-1%	-4%
Cc1ccc(Cn2ccc(NC(=O)c3cc(C)on3)n2)cc1	52	29*	-1%	2%	5%	1%
COCC1CCCCN1C(=O)c1ccc(OC)c(OC2CCN(C(C)C)CC2)c1 (stereo not given)	93*	57*	8%	/	-22%	-1%
Oc1ccc2ccccc2c1CN1CCCCC1	/	/	3%	/	/	/
Cc1cccc(N2CCN(C(=O)CN3CCSc4ccccc43)CC2C)c1 (stereo not given)	/	/	-8%	/	-6%	/
CC(C)Cc1cc(C(=O)Nc2ccc(Br)cc2)no1	69	36*	8%	3%	2%	-5%
CC1CN(C(=O)c2ccc(COc3ccc4ccccc4c3)o2)CC(C)O1 (stereo not given)	57*	27*	0%	-20%	32µM*	2%
SMILES	Shiga toxin inh	CHX counter	TbPYK inhibitor	Giardia FBPA inh	Sm TGR inh	LmPK inh
CCOc1cc(C2CC(=O)N3CN(C4CCCCC4)CSC3=C2C#N)ccc1O (stereo not given)	-8	-3	?	0.79µM*	10µM*	-24%
O=C(/C=C/c1cccc(F)c1)N1CCc2ccccc21	102*	65*	1%	4%	-9%	-16%
O=C(c1ccc(N2CCN(CCO)CC2)nc1)N1CCOCC1	13	-3	-10%	1%	-12%	-7%
CN1/C(=C\C(=O)COC(=O)c2ccco2)C(C)(C)c2ccccc21	9	28	6%	-11%	-32%	-4%
Cc1ccccc1-c1cccc([C@@H]2C[C@H]3[C@H](CON3C)CN2Cc2ccccc2)c1	/	/	1%	/	/	/
O=C(CCCCn1c(=O)c2ccccc2n(CC(=O)Nc2cccc(F)c2)c1=O)NCCc1ccccc1	/	/	-2%	/	-5%	/
Cc1ccccc1CN1C(=O)c2ccccc2S(=O)(=O)c2ccc(C(=O)OCC3CCCO3)cc21 (stereo not given)	/	/	-1%	/	-3%	/
O=C(Cc1csc(-c2ccccc2)n1)NCc1ccco1	26	11	-4%	0%	40µM*	2%
CCCOc1ccc(-c2nc(-c3ccc(N)cc3)cs2)cc1	62*	68*	/	-12%	-6%	1%
CCOc1ccc(S(=O)(=O)N2CCCCC2)cc1NS(=O)(=O)c1cccs1	/	/	3%	/	0%	/
Cc1ccc(NC(=O)c2snnc2C)cc1Cl	26	12*	6%	-1%	2%	-5%
CCN1CCN(c2cc3c(cc2F)c(=O)c(S(=O)(=O)c2ccc(OC)cc2)cn3CC)CC1	/	/	3%	/	-4%	/
CCOC(=O)COc1ccc(S(=O)(=O)NCc2ccco2)cc1	-15	-3	-30%	-1%	50µM*	6%
CCCC(=O)c1ccc(CP(=O)(OCC)OCC)o1	-4	9	-1%	2%	13µM*	-3%
Cc1nnc(N2CCN(c3cccc(C(F)(F)F)c3)CC2)c2c1nnn2Cc1ccccc1	/	/	3%	/	13%	/
COc1cc(CNc2nc3ccccc3s2)cc(OC)c1OC	-7	12	2%	2%	-26%	-7%
Cc1ccc(C(=O)Nc2ccccc2C(=O)NC(C(=O)O)C(C)C)cc1 (stereo not given)	48*	21	-15%	?	2%	-7%
O=S(=O)(NC[C@@H]1CCC[C@H](CNS(=O)(=O)c2c(F)cccc2F)C1)c1ccc2c(c1)OCCO2	/	/	/	/	-8%	/
O=C1CCN(Cl)C(=O)N1Cl	/	/	-4%	/	/	/
CC(=O)c1c(C)[nH]c(C(=O)OCc2ccccc2F)c1C	95*	46*	4%	-1%	0%	2%
Cc1nc2cc(NCc3ccc(Cl)cc3)ccc2n1C	71*	30*	-1%	-10%	0%	1%
CCOc1ccc(NC(=O)CSc2cn(CC(=O)N3CCCCCC3)c3ccccc23)cc1	/	/	-4%	/	35%	/
CCSc1ncc(Cl)c(C(=O)Nc2nc3ccc(Cl)cc3s2)n1	/	/	-12%	/	3%	/
Cc1nn2cc(-c3ccc(Cl)cc3)cnc2c1Cl	49*	29*	-2%	-2%	-2%	-16%

Screening data as filed in PubChem BioAssay.
